Laboratory results reported in PubChem BioAssay (NCATS).
Active and inactive are the calls of the source. Calls come from the whole dose curve; as a rule, active = well fitted curve in the direction sought with a large enough effect; inconclusive = small, poorly fitted or top-dose-only effect, or another doubt; inactive = no such curve, though single readings can be large or run the other way.

What follows are compounds tested against T1, Hexokinase-4 (Homo sapiens) + Glucokinase regulatory protein (Homo sapiens) (UniProt P35557+Q14397) (assay: qHTS assay for inhibitors of recombinant human GCK-GKRP interaction: Diaphorase-coupled assay (AID 743205)). Details: G6PDH/diaphorase resorufin fluorescence; series mostly up to 57.5 µM; activity change, positive = activation: at the top concentration.
Summary of the method: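 Resorufin fluorescence (525/590 nm), read each minute over 30 min, reports GCK activity coupled via G6PDH and diaphorase. Reaction: 10 nM GST-GCK, 10 nM FLAG-GKRP, 5 mM glucose, 0.4 mM ATP, 0.15 mM NADP+, 0.1 mM resazurin.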

T1 sequence (P35557 whole entry, looked up): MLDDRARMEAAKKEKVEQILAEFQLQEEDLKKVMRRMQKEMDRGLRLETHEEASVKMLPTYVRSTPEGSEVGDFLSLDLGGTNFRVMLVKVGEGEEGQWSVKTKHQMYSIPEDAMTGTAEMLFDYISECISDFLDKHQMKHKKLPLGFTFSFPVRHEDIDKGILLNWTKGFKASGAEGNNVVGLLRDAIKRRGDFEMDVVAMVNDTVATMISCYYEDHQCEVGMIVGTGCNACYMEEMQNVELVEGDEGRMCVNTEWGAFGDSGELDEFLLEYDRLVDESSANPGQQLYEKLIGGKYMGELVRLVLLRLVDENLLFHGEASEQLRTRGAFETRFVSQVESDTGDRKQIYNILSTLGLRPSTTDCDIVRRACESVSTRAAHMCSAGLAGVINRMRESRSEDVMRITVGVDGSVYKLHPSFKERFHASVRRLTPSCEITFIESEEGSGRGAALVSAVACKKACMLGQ
T1 sequence (Q14397 whole entry, looked up): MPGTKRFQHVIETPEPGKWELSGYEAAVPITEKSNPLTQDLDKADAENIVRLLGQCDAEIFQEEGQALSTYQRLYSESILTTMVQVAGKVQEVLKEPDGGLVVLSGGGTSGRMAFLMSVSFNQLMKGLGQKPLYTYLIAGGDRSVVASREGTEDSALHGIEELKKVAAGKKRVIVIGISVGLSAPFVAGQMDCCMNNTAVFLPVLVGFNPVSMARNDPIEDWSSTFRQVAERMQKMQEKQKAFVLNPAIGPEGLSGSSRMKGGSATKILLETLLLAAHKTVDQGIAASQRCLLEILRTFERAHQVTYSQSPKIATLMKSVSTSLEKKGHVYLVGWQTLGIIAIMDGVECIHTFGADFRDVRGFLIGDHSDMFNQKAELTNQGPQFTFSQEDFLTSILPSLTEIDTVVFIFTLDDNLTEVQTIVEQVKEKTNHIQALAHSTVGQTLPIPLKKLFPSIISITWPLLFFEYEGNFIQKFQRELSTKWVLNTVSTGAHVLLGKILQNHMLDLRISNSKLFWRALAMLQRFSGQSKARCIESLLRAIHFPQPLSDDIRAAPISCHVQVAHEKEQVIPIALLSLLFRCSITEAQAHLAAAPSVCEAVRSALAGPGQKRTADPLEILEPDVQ

Structure (SMILES) | activity change, positive = activation
CO/N=C(\C(=O)N[C@@H]1C(=O)N2C(C(=O)O)=C(CSc3nc(=O)c(O)nn3C)CSC12)c1csc(N)n1 (stereo not given in full) | -8.74% (inactive)
CN(CC[C@@H](Oc1ccc(C(F)(F)F)cc1)c1ccccc1)CC(=O)O | -3.88% (inactive)
NCCCCN=C(N)N | -1.95% (inactive)
N#CC(=C(\N)Sc1ccccc1N)/C(C#N)=C(/N)Sc1ccccc1N | -6.93% (inactive)
CC1=C(/C=C/C(C)=C/C=C/C(C)=C\C(=O)O)C(C)(C)CCC1 | -7.26% (inactive)
O=C(O)Cc1ccc(O)c(O)c1 | -5.12% (inactive)
Nc1nc2ccc(Cl)cc2c2nc(-c3ccco3)nn12 | -5.84% (inactive)
CC1=C(C(=O)O)N2C(=O)[C@@H](NC(=O)C(N)C3=CCC=CC3)[C@H]2SC1 (stereo not given in full) | -10.6% (inactive)
CN1CCN(c2nc3cc(C(F)(F)F)ccc3n3cccc23)CC1 | -4.65% (inactive)
[Li+] | -0.252% (inactive)
CCC(=O)N1CCN(C(=O)c2ccccc2)CC1 | -1.69% (inactive)
NC(=O)c1cc[n+](CC2=C(C(=O)O)N3C(=O)[C@@H](NC(=O)[C@@H](c4ccccc4)S(=O)(=O)[O-])[C@H]3SC2)cc1 | -5.59% (inactive)
Nc1ncnc2c1nc(Br)n2C1OC2COP(=O)(O)O[C@@H]2C1O (stereo not given in full) | 1.61% (inactive)
CC(C)(C)c1ccc(/C=C/C(=O)Nc2ccc3c(c2)OCCO3)cc1 | -15.9% (inactive)
CC(=O)[C@H]1CCC2C3CC=C4C[C@@H](OS(=O)(=O)O)CC[C@]4(C)C3CC[C@@]21C (stereo not given in full) | 7.82% (inactive)
NC(N)=[N+]1CCc2ccccc2C1 | 1.36% (inactive)
COc1ccc2c(c1)c(CC(=O)O)c(C)n2Cc1ccc(Cl)cc1 | -25.5% (inactive)
Cn1cc(C(=O)OCC2CCN(CCNS(C)(=O)=O)CC2)c2ccccc21 | -6.41% (inactive)

Structure (SMILES) | activity change, positive = activation
CC1CCN(CC[C@H]2CCCN2S(=O)(=O)c2cccc(O)c2)CC1 | -1.06% (inactive)
NCCS(=O)O | -2.82% (inactive)
CC(=O)O[C@H]1CC2(C)[C@@H](C[C@@H](O)[C@H]3[C@@]4(C)CC[C@@H](O)[C@@H](C)[C@@H]4CC[C@@]32C)C1=C(CCC=C(C)C)C(=O)O (stereo not given in full) | -3.21% (inactive)
COc1cc(C(O)C(=O)O)ccc1O (stereo not given) | -2.49% (inactive)
O=C(O)C1CCCNC1 (stereo not given) | 1.67% (inactive)
COC(=O)C(C)(N)Cc1ccc(O)cc1 (stereo not given) | 1.74% (inactive)
N[C@@H](CS(=O)O)C(=O)O | 0.409% (inactive)
Cc1cc2c(cc1Cl)N(C(=O)Nc1ccnc3ccccc13)CC2 | -39.6% (inactive)
Nc1nc2[nH]c(=O)cnc2c(=O)[nH]1 | -1.23% (inactive)
CC(C)NCC(O)COc1ccc(CC(N)=O)cc1 (stereo not given) | -1.78% (inactive)
CNc1cc(NS(=O)(=O)c2ccc(N)cc2)nc(NC)n1 | -4.85% (inactive)
CCCOC(=O)c1c(-c2ccccc2)nc(CC)c(C(=O)SCC)c1CCC | -7.02% (inactive)
CC(C)[C@@H]1CC[C@@H](C)C[C@@H]1P(=O)(c1ccccc1)c1ccccc1 | -1.15% (inactive)
CC(=O)N[C@@H](Cc1c[nH]c2ccccc12)C(=O)OCc1cc(C(F)(F)F)cc(C(F)(F)F)c1 | -6.26% (inactive)
CCCCCCCCCC(=O)NC(CN1CCOCC1)[C@H](O)c1ccccc1 (stereo not given in full) | 1.06% (inactive)
NCC(O)(CS(=O)(=O)O)c1ccc(Cl)cc1 (stereo not given) | -0.607% (inactive)
NCCCNCCCCNCCCN | 1.32% (inactive)
N=C(N)c1ccccc1 | -5.04% (inactive)

Each compound was assayed against T1, Hexokinase-4 (Homo sapiens) + Glucokinase regulatory protein (Homo sapiens) (assay: qHTS assay for inhibitors of recombinant human GCK-GKRP interaction: ADP-Glo assay (AID 743206;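 note: plate controls were DMSO plus enzyme for no effect and no enzyme for full effect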)). Details: ADP-Glo luminescence, 60 min; series mostly up to 76.9 µM; activity, positive = activation: at the top concentration.
Summary of the method: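 Pin-transferred compounds meet a 15 nM GST-GCK/15 nM FLAG-GKRP/2 uM S6P mix (dispense concentrations). ATP is then added to 0.4 mM final with 5 mM glucose, and the reaction runs 60 min at room temperature. ADP is quantified luminescently.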

Structure (SMILES) | activity, positive = activation
CN(CC[C@@H](Oc1ccc(C(F)(F)F)cc1)c1ccccc1)CC(=O)O | 4.42% (inactive)
CC#CCOC(=O)c1c(C)nc2sc3c(c2c1N)CCC(O)C3 (stereo not given) | -2.58% (inactive)
CC1=C(C(=O)O)N2C(=O)[C@@H](NC(=O)C(N)C3=CCC=CC3)[C@H]2SC1 (stereo not given in full) | 0.461% (inactive)
[Li+] | 0.925% (inactive)
NC(=O)c1cc[n+](CC2=C(C(=O)O)N3C(=O)[C@@H](NC(=O)[C@@H](c4ccccc4)S(=O)(=O)[O-])[C@H]3SC2)cc1 | 10.2% (inactive)
O=C(O)CCC(=O)N1CCCC1C(=O)O (stereo not given) | -2.28% (inactive)
COc1cc(C(O)C(=O)O)ccc1O (stereo not given) | 1.86% (inactive)
CC(C)NCC(O)COc1ccc(CC(N)=O)cc1 (stereo not given) | 3.92% (inactive)
CC(C)[C@@H]1CC[C@@H](C)C[C@@H]1P(=O)(c1ccccc1)c1ccccc1 | -0.701% (inactive)
CCCCCCCCCC(=O)NC(CN1CCOCC1)[C@H](O)c1ccccc1 (stereo not given in full) | -3.06% (inactive)

These compounds were tested against T1, Hexokinase-4 (Homo sapiens) + Glucokinase regulatory protein (Homo sapiens) (assay: qHTS assay for inhibitors of recombinant human GCK-GKRP interaction: HTRF assay (AID 743207;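 note: 0% = DMSO with GCK present and -100% = DMSO wells lacking GCK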)). Details: recombinant GCK-GKRP HTRF binding, 60 min, with sorbitol-6-phosphate; series mostly up to 57.5 µM; activity change, negative = inhibition: at the top concentration.
Summary of the method: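 HTRF read-out (ex 320 nm; 615/665 nm emission) after 60 min RT equilibration of 5 nM GST-GCK, 5 nM FLAG-GKRP, 2 uM S6P, compound and anti-FLAG/anti-GST detection antibodies; signal normalized between DMSO wells with and without GCK.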

Structure (SMILES) | activity change, negative = inhibition
NCCCCN=C(N)N | 11.1% (inactive)
N#CC(=C(\N)Sc1ccccc1N)/C(C#N)=C(/N)Sc1ccccc1N | 0.311% (inactive)
CC1=C(/C=C/C(C)=C/C=C/C(C)=C\C(=O)O)C(C)(C)CCC1 | 8.36% (inactive)
O=C(O)Cc1ccc(O)c(O)c1 | -0.404% (inactive)
Nc1nc2ccc(Cl)cc2c2nc(-c3ccco3)nn12 | -0.418% (inactive)
CN1CCN(c2nc3cc(C(F)(F)F)ccc3n3cccc23)CC1 | -2.94% (inactive)
CCC(=O)N1CCN(C(=O)c2ccccc2)CC1 | 0.0503% (inactive)
Nc1ncnc2c1nc(Br)n2C1OC2COP(=O)(O)O[C@@H]2C1O (stereo not given in full) | 8.96% (inactive)
CC(C)(C)c1ccc(/C=C/C(=O)Nc2ccc3c(c2)OCCO3)cc1 | -4.62% (inactive)
NC(N)=[N+]1CCc2ccccc2C1 | -8.37% (inactive)
CC1CCN(CC[C@H]2CCCN2S(=O)(=O)c2cccc(O)c2)CC1 | -9.22% (inactive)
NCCS(=O)O | -18% (inactive)
O=C(O)CCC(=O)N1CCCC1C(=O)O (stereo not given) | 7.68% (inactive)
O=C(O)C1CCCNC1 (stereo not given) | -2.81% (inactive)
COC(=O)C(C)(N)Cc1ccc(O)cc1 (stereo not given) | -5.08% (inactive)
N[C@@H](CS(=O)O)C(=O)O | -5.02% (inactive)
Cc1cc2c(cc1Cl)N(C(=O)Nc1ccnc3ccccc13)CC2 | -22.4% (inactive)
Nc1nc2[nH]c(=O)cnc2c(=O)[nH]1 | -9.8% (inactive)
CNc1cc(NS(=O)(=O)c2ccc(N)cc2)nc(NC)n1 | 1.18% (inactive)
CCCOC(=O)c1c(-c2ccccc2)nc(CC)c(C(=O)SCC)c1CCC | -1.97% (inactive)
CC(=O)N[C@@H](Cc1c[nH]c2ccccc12)C(=O)OCc1cc(C(F)(F)F)cc(C(F)(F)F)c1 | -2.81% (inactive)
NCC(O)(CS(=O)(=O)O)c1ccc(Cl)cc1 (stereo not given) | 15.8% (inactive)
NCCCNCCCCNCCCN | -2.16% (inactive)
N=C(N)c1ccccc1 | -3.27% (inactive)
